Reference: PubChem BioAssay (NCI)
This is part of a sample that, as a whole, favours compounds with a hit. Of some 83,000 tested, about 20% had one in any assay.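 For each line, cells grew in 96-well plates with the test compound present at a single concentration for 48 hours.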 Values without a mark were called inactive. The source made the active and inactive calls. Rule for the calls: active = growth percent below 10; inactive = the rest.

Each molecule was assayed on MDA-MB-468 breast (assay: NCI-60 one-dose screen, 48 h (100 = growth as untreated, 0 = no growth, -100 = all killed)). Settings: 10 µM unless noted.

Row | Structure (SMILES) | growth
1 | CC(C)c1ccccc1NC(=O)N1CCC(C(C)C)CC1 | 99.8%
2 | Cc1cc(OCc2ccc(C(F)(F)F)cc2)c2c(c1)C(=O)C=C(NCCN1CCCC1)C2=O | 51.3%
3 | O=C(CCl)N(c1ccccc1)c1ccccc1 | 104%
4 | CCOC(=O)N1C/C(=C/c2ccc(F)cc2)C(=O)/C(=C/c2ccc(F)cc2)C1 | -55.6% (active)
5 | N#Cc1c(-c2cccc(Cl)c2)cc(-c2cccnc2)[nH]c1=O | 49.3%
6 | C=C1C(=O)O[C@H]2[C@H]1CC/C(COC(=O)c1ccc(Br)cc1)=C\CC[C@@]1(C)O[C@@H]21 | -23.1% (active)
7 | ClC1=C(Cl)C(=C2C(Cl)=C(Cl)C(Cl)=C2Cl)C(Cl)=C1Cl | 114%
8 | COc1ccc(C2CC(=O)c3c(O)c(OC)c(OC)c(OC)c3O2)c(O)c1 (stereo not given) | -3.61% (active)
9 | COC(=O)[C@]12CC[C@@H](C(=O)/C=C/c3cccnc3)[C@@H]1[C@H]1CC[C@@H]3[C@@]4(C)C/C(=C/c5cccnc5)C(=O)C(C)(C)[C@@H]4CC[C@@]3(C)[C@]1(C)CC2 | -76.1% (active)
10 | CC1CCC(=O)N1c1ccc(N)cc1 (stereo not given) | 115%
11 | CC/C(Cc1ccccc1)=C(\c1ccc(OCCN2CCCCCC2)cc1)c1ccc(OC(=O)NCc2ccccc2)cc1 | 53.3%
12 | CCN1CCN(CC(=O)Nc2nc3ccc(NCc4ccc(Cl)cc4)cc3s2)CC1 | 47.8%
13 | Nc1cc(C(=O)O)[nH]c(=S)n1 | 95.3%
14 | C#CCOc1ccc2ncnc(Nc3cccc(CNC(=O)CCl)c3)c2c1 | -3.41% [8.25 µM] (active)
15 | CCOC(=O)c1sc2ncc(-c3ccc(OC)cc3)n2c1C | 103%
16 | CC(=O)N1N=C(c2ccc(C(F)(F)F)cc2)CC1c1ccc2c(c1)OCO2 (stereo not given) | 93.8%
17 | COc1ccc2oc(=O)cc(-c3c(C#N)c(N)n4nc(N)c(C#N)c4c3C#N)c2c1 | 94.7%
18 | O=C(NCCO)c1cccnc1 | 93.7%
19 | Cc1ccc2c(n1)C(=O)C(Cl)=C(Nc1cccc(C)c1C)C2=O | -63.3% (active)
20 | Cc1cc(N)c2cc(NC(=O)/C=C\c3ccccc3Cl)ccc2n1 | -81.1% (active)

Row | Structure (SMILES) | growth
21 | CC1=C(O)C(=O)C(c2c(C)cc(C)c(Br)c2C)=C(O)C1=O | 85.8%
22 | CC1(C)Nc2cccc3c(N=Nc4ccc(N=Nc5ccccc5)c5ccccc45)ccc(c23)N1 | 95.9%
23 | O=C1CCc2ccccc2N1 | 98.8%
24 | CN(C)c1ccc(C2Nc3ccccc3-n3cccc32)cc1 (stereo not given) | -50.4% (active)
25 | C=C1C(=O)O[C@H]2[C@H]1CC/C(COC(=O)NCc1c[nH]c3ccc(Cl)cc13)=C\CC[C@@]1(C)O[C@@H]21 | -70.9% (active)
26 | COc1cccc(C(Cc2ccccc2)Nc2ccccc2)c1OC (stereo not given) | 111%
27 | N#CCCc1c[nH]c2ccccc12 | 94.5%
28 | O=C(/C=C/c1cc(CN2CCOCC2)c(O)c2ncccc12)c1cc(CN2CCOCC2)c(O)c2ncccc12 | 4.37% (active)
29 | CCOC(=O)/C(C)=C\c1ccc(OC)c(OC)c1 | 103%
30 | CO[C@]12C=C/C(=C(/C(=O)OCc3cccnc3)C(=O)CCCCCCCC[C@]3(OC)C=C/C(=C(/C(=O)OCc4cccnc4)C(=O)CCCCCCCC1)O3)O2 | -50.5% (active)
31 | Cc1ccc(-c2cc(-c3nnc(SCC(=O)c4ccccc4)o3)c3ccccc3n2)cc1 | 115%
32 | Cc1c(C(=O)N[C@H](CO)Cc2ccccc2)[nH]c2ccc(Cl)cc2c1=O | 95.5%
33 | CCCCCCCCCC(C)NC(=O)CCl (stereo not given) | 95.4%
34 | COc1ccc(/C=C/C(=O)c2ccc(B(O)O)cc2)cc1O | 66.8%
35 | Clc1ccc2[nH]cc(-c3cncn3CCc3ccc4c(c3)OCO4)c2c1 | 6.19% (active)
36 | Cc1nn(-c2ccc(Cl)cc2)c2ncnc(N/N=C/c3cccc([N+](=O)[O-])c3)c12 | 117%
37 | CNC1CCc2c(sc(NC(=O)c3ccc(C(C)(C)C)cc3)c2C(N)=O)C1 (stereo not given) | -37.2% (active)
38 | c1ccc(-c2n(Cc3ccc4ccccc4c3)c3ccccc3[n+]2Cc2ccc3ccccc3c2)cc1 | -35.4% (active)
39 | CCN(CC)CCSCCN(CC)CC | 93.4%
40 | CSc1ccc(/C(=N/N=C(N)N)c2ccc(Cl)cc2)cc1 | -36.1% (active)
